Screens as filed in PubChem BioAssay.
Most compounds without a hit are left out; they make up all but 3.5% or so of the library.
FBW7 act = human FBW7 E3 ligase activation, primary screen; Q969H0; AlphaScreen FBW7–phospho-cyclin E peptide binding, activator screen; normalized activity (activation), % at 26.1 µM; 650,000 tested, 0.13% active; in the data active means normalized activity above about 1.9%;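 further: purified mutant Fbw7 with reduced substrate affinity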
Target sequence (Q969H0 whole entry, looked up): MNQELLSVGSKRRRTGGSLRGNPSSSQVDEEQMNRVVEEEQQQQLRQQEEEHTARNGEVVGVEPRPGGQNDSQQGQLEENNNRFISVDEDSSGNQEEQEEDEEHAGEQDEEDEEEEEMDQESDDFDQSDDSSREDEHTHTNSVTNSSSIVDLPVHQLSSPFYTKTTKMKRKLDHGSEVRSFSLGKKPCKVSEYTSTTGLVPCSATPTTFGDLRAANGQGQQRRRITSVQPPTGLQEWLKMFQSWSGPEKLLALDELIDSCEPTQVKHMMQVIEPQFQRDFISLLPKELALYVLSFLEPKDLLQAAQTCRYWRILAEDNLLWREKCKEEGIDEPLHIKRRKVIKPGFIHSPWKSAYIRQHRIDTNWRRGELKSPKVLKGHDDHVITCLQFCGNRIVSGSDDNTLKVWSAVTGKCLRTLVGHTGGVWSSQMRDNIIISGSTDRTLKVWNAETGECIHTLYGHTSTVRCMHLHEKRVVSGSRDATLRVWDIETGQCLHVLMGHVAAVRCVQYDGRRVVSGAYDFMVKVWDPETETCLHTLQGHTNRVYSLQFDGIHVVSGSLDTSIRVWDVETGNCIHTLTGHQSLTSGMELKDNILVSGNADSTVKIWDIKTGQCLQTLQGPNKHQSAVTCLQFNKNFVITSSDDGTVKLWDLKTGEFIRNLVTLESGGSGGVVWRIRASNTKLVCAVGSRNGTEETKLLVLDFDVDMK
MITF inh = human MITF inhibition, primary screen. O75030. AlphaScreen MITF homodimerization, bead proximity signal. inhibition, % at 2.6 µM. 650,000 tested, 0.91% active; in the data active means inhibition above about 50%;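 further: 0% = vehicle wells with protein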
TEAD-YAP inh = TEAD-YAP interaction inhibition; HEK-TIYL cells, TEAD-Gal4/YAP UAS-luciferase luminescence; inhibition, % at 9.12 µM; 640,000 tested, 1.4% active; AID 1259422; in the data active means inhibition above about 32%;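 further: 0% = median of test compound wells and 100% = reference inhibitor wells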
GPR151 activ = activates the human receptor GPR151. Q8TDV0. PathHunter beta-arrestin GPR151 cells, luminescence. activation, % at 11.2 µM. 650,000 tested, 1% active; in the data active means activation above about 4.9%;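 further: 0% = median of compound wells and 100% = cells with positive control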
GPR151 confirm = human GPR151 activation, confirmation screen. shares compounds with GPR151 activ. GPR151 PathHunter beta-arrestin cells, luminescence, 90 min; % of EA-reagent control over plate median. activation, % at 11.2 µM. 6,700 tested, under 10 active;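 active means mean percent activation across replicates above the confirmation screen cutoff of 4.91%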
GPR119 ag = counter-screen for GPR151 activators: effect on human GPR119; shares compounds with GPR151 activ; GPR119 PathHunter beta-arrestin cells, luminescence, 90 min; 0 = compound-well median, 100 = enzyme-acceptor control; activation, % at 11.2 µM; 6,700 tested, 0.3% active; AID 1508611;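 active means mean percent activation in the counterscreen above 29.09%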;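 further: counterscreen on off-target GPR119 to flag nonselective hits from the GPR151 activator screen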
The depositor's hits bear a star; . = no result given.

SMILES | FBW7 act | MITF inh | TEAD-YAP inh | GPR151 activ | GPR151 confirm | GPR119 ag
CC(C)C(=O)NC(C)c1nnc2n1CCN(Cc1ccco1)CC2 (stereo not drawn) | 0 | -24 | -7 | 12* | 0 | 9
Nc1nnc(SCC(=O)OCC(=O)Nc2ccc(Br)cc2F)s1 | 0 | 1 | 19 | 6.2* | 0 | -4
NC(=O)c1ccc(-n2c(CCC(=O)O)ccc2-c2ccccc2)cc1 | 0 | 7 | -1 | 3 | . | .
CC(C)c1ccc(C(=O)Nc2ccc(N(C)C)cc2)cc1 | 0 | 7 | 7 | 19* | -1 | -11
CN(C)CC(C)(C)C1OCC2(CO1)COC(C(C)(C)CN(C)C)OC2 (stereo not drawn) | 0 | 13 | 13 | 6.9* | 0 | -2
COc1cc(C(=O)COC(=O)Cc2ccsc2)cc(OC)c1OC | 0 | -8 | 8 | 0 | . | .
Cc1ccc(NC(=O)CSc2cn(Cc3ccc(F)cc3)c3ccccc23)cc1 | 0 | 5 | -2 | 7.0* | -1 | -4
CC(=O)c1cc2c(cc1NC(=O)c1cccc(Br)c1)OCCO2 | 0 | 18 | 13 | 5.6* | 0 | -2
O=C(CSc1nnc(COc2ccccc2)n1-c1ccccc1)Nc1ccc(Br)cc1 | 0 | -10 | 0 | -1 | . | .
CCOc1ccc(C2NC(=S)NC3=C2C(=O)CCC3)cc1 (stereo not drawn) | 1 | 12 | 2 | 5.8* | 0 | 1
COc1ccc2c(=O)c(-c3ccc4c(c3)OCCO4)coc2c1 | 0 | 8 | -67 | -1 | . | .
COc1cc([N+](=O)[O-])ccc1NC(=O)C(=O)c1c(C)n(C)c2ccccc12 | 1 | 8 | 8 | 2 | . | .
COc1nc(N)nc(-c2c(C)noc2C)n1 | 0 | 4 | 0 | -1 | . | .
O=C(CNC(=S)N(Cc1ccccc1)Cc1cccs1)NC1CCCCCCC1 | 0 | -8 | -4 | 0 | . | .
O=C(CCCC(=O)Nc1ccc(Cl)cc1)Nc1ccc(Cl)cc1 | 0 | -1 | 5 | 14* | 0 | -6
O=C(Nc1ncc(-c2cccnc2)s1)c1ncoc1-c1ccc(F)cc1 | 0 | -6 | -12 | 1 | . | .
CCOC(=O)C1=C(C)NC2=C(C(=O)CC(c3ccc(OC)c(OC)c3)C2)C1c1ccccc1F (stereo not drawn) | 0 | -4 | 18 | -1 | . | .
Cc1sc2ncnc(NCc3ccncc3)c2c1C | 0 | 2 | 0 | 1 | . | .
CC(C)CCN1C(=O)CCc2cc(NC(=O)c3ccc4c(c3)OCO4)ccc21 | 0 | 2 | -15 | 5.3* | -1 | 0
COc1cccc(CNC(=O)c2nc3ccc(-c4ncnc5[nH]ccc45)cc3c(=O)[nH]2)c1 | 0 | -3 | -9 | 1 | . | .
Cc1c(NC(=O)CSc2ccc(C(C)(C)C)cc2)c(=O)n(-c2ccccc2)n1C | 0 | 11 | 10 | 8.2* | 0 | 0
c1ccc(CCn2nnnc2CN2CCN(c3ccccc3)CC2)cc1 | 0 | 5 | 2 | 0 | . | .
CCOC(=O)C(NC(=O)c1ccccc1Cl)(Nc1sc2c(c1C(N)=O)CCCC2)C(F)(F)F (stereo not drawn) | 0 | 5 | 1 | 1 | . | .
Cc1nonc1NC(=O)CSc1nc(Cc2ccccc2)nc2ccccc12 | 0 | -8 | 0 | 10* | 0 | 3
CC1CCN(C(=O)CSc2nc(Nc3ccc(F)cc3)c3ccccc3n2)CC1 | 0 | -2 | -7 | -1 | . | .
SMILES | FBW7 act | MITF inh | TEAD-YAP inh | GPR151 activ | GPR151 confirm | GPR119 ag
CC1(C)CC(=O)C(C=Nc2ccc(NC3=C(C#N)C(=O)CC(C)(C)C3)cc2)=C(O)C1 | 0 | 16 | -1 | 7.1* | 1 | -2
COC(=O)COc1ccc(S(=O)(=O)Nc2ccc(S(N)(=O)=O)cc2)cc1C | 0 | 3 | -6 | 5.9* | 1 | -1
Cc1cn(-c2nc(-c3ccccc3)oc2-c2ccccc2)c(=O)[nH]c1=O | 0 | -2 | -14 | 1 | . | .
COc1cc([N+](=O)[O-])ccc1N1C(=O)C=CC1=O | 0 | -3 | 3 | -1 | . | .
Cc1cc(C(=O)Nc2cccc(NC(=O)c3ccccc3)c2)ccc1[N+](=O)[O-] | 0 | 8 | -11 | 6.3* | 0 | 3
CC(=O)CSc1nnc(-c2ccc(O)cc2)n1C | 0 | 32 | 7 | 0 | . | .
COc1cccc(NC(=O)CSc2cn(CC(=O)N3CCC(C)CC3)c3ccccc23)c1 | 0 | 15 | -1 | 5.1* | 1 | 3
Cn1cc(-c2ccc3cnc(Nc4ccc(-c5ccc(N6CCOCC6)nc5)cc4)nc3c2Cl)cn1 | 0 | 2 | 18 | 0 | . | .
CC(=O)Nc1cccc(NC(C)=C(C#N)C#N)c1 | 0 | -2 | 2 | 5.2* | 1 | 3
O=C(O)c1ccccc1C(=O)N1CCSC1c1ccc(Br)cc1 (stereo not drawn) | 0 | -4 | -2 | 0 | . | .
COC(=O)c1ccc(/C=N/NC(=O)c2[nH]nc3c2CCc2ccccc2-3)cc1 | 0 | 18 | -1 | -2 | . | .
O=C(NNC(=O)c1cc2ccccc2cc1O)Nc1cccc([N+](=O)[O-])c1 | 0 | -5 | -7 | -2 | . | .
O=C(Oc1ccc2c(-c3cc4ccccc4oc3=O)cc(=O)oc2c1)C1CC1 | 0 | -2 | 8 | 9.2* | 0 | 1
Cc1ccccc1NC(=O)N1CCC(Cn2cnc3ccccc32)CC1 | 0 | -8 | -7 | -1 | . | .
CCCNC(=O)C1CC(=O)N(c2ccc(OC)cc2)C1 (stereo not drawn) | 0 | 17 | 12 | 0 | . | .
N#Cc1c(SCC(=O)Nc2ccccc2F)nsc1SCC(=O)Nc1ccccc1F | 0 | 14 | 4 | -1 | . | .
COc1ccc(OCCNc2cc(N3CCN(CCO)CC3)ccc2[N+](=O)[O-])cc1 | 0 | -10 | -13 | 1 | . | .
Clc1nc(N(c2ccccc2)c2ccccc2)nc(N(C2CCCCC2)C2CCCCC2)n1 | 1 | 36 | -6 | 0 | . | .
Cc1ccc(CCC(=O)Nc2ccc([N+](=O)[O-])cc2Cl)o1 | 0 | 5 | 4 | 5.2* | -1 | -8
CCOc1cc(/C=C2\C(=O)NC(=O)N(c3ccc(Br)c(C)c3)C2=O)ccc1O | 0 | 3 | 5 | 5.0* | 0 | -6
O=C1CN(c2ccccc2NC(=O)C2(c3cccs3)CCCC2)CCN1 | 0 | 11 | 8 | 5.0* | 0 | 7
COc1cc([N+](=O)[O-])ccc1NC(=O)c1oc(=O)c2ccccc2c1-c1ccc(C)cc1 | 0 | 9 | -5 | 5.7* | 0 | 16
Cc1cc(N2CCC(C)CC2)nc2ccc(N)cc12 | 0 | 1 | -35 | 7.4* | -1 | -2
Clc1ccc(Nc2nc(NCc3ccco3)c3ccccc3n2)cc1 | 0 | -3 | 0 | 1 | . | .
Cc1cc(C)nc(-n2nc(C)c(C(O)(CC(=O)C(F)(F)F)C(F)(F)F)c2N)n1 (stereo not drawn) | 0 | 0 | -8 | 11* | 0 | -3
Nc1c(C(=O)Nc2ccc(Br)cc2)nnn1Cc1cccc(Cl)c1 | 0 | 17 | 6 | 0 | . | .
